# Results taken from PubChem BioAssay AID651702 (NMMLSC, 2012).
# Among all 360,000 compounds or so, about 2,400 (0.67%) were called active.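 How the source made its calls: active means inhibition above about 55% (limit read from the data); inconclusive means no clear call, values can overlap the other calls; inactive means the rest.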 The full list was thinned out, with actives kept by preference.
# Experiment: LAMP-1 surface exposure blockers, TALL-104 cells – cell-based, flow cytometry, MLPCN library, primary screen (AID 651702)
# Conditions: TALL-104 LAMP-1 surface exposure, at 10 µM, stronger effect = higher value
row,Structure (SMILES),inhibition
1,COc1ccc(Br)cc1CNCCc1cccc(Cl)c1,75.9% (active)
2,CCOC(=O)[C@]12Cc3ccccc3[C@H]1N(C1CCCCC1)C(=O)c1cc(OC)ccc12,57.3% (active)
3,COc1ccc(CNCCc2ccc3c(c2)OCO3)c(OC)c1OC,5.7% (inactive)
4,COc1ccccc1CN1CCN(C(=O)Cc2ccccc2)CC1,24.2% (inactive)
5,CCOC(=O)C1CN(C)CCC1=O (stereo not given),-3.9% (inactive)
6,Cc1cc(N2C(=O)C3CCCN3C2c2ccc(Cl)c(Cl)c2)no1 (stereo not given),1.1% (inactive)
7,CCOP(=S)(OCC)C(O)CCCCCn1c(=O)c(F)cn(C2CCCO2)c1=O (stereo not given),1.5% (inactive)
8,Cc1cccc(OP(=O)(Oc2cccc(C)c2)OC(c2ccccc2)C(F)(F)F)c1 (stereo not given),0.4% (inactive)
9,CN1CCC(OC(=O)c2cccc(F)c2)CC1,-4.7% (inactive)
10,CC(=O)OC1C2(CC3N4C(=O)C5(CO)SSC4(CC31O)C(=O)N5C)OC(C)C(C)(C)C2=O (stereo not given),74.7% (active)
11,O=C(CCNS(=O)(=O)c1ccccc1)Nc1ccc(Cl)cc1C(=O)c1ccccc1,-5.4% (inactive)
12,O=C(Nc1cccc2ccccc12)N1CCC2(CC1)OCCO2,-7.6% (inactive)
13,CNCC[C@H](Oc1ccc(C(F)(F)F)cc1)c1ccccc1,10% (inactive)
14,CCCCCCCCCCCCn1ccc(=N)cc1,27.1% (inactive)
15,O=C1NC(=O)N(CCc2ccc(F)cc2)C(=O)/C1=C/C=C/c1ccccc1,57.4% (active)
16,CCOc1ccc(-c2cc(C)[n+](CCN(CC)CC)c(-c3ccc(OCC)cc3)c2)cc1,77.5% (active)
17,COc1cc(-n2c(=S)[nH]c3ccc(C)cc3c2=O)c(Cl)cc1Cl,1.2% (inactive)
18,COc1ccc(-n2c(O)c(C(C)=Nc3ccc4c(c3)CCC4)c(=O)[nH]c2=O)cc1,-0.2% (inactive)
19,OC1/C(=C/c2ccc(C(F)(F)F)cc2)N2CCC1CC2 (stereo not given),-6.5% (inactive)
20,CN1CCC[C@@H]1CCO[C@](C)(c1ccccc1)c1ccc(Cl)cc1,3.8% (inactive)
21,Cc1ccc(CN2CCCC(C(=O)c3ccc4c(c3)OCO4)C2)cc1C (stereo not given),-2.3% (inactive)
22,Cc1cccc(NC(=O)N2CC3CC(C2)c2cccc(=O)n2C3)c1 (stereo not given),-2.7% (inactive)
23,O=C(CCCn1c(=O)[nH]c2cc(Cl)ccc2c1=O)N1CCC2(CC1)OCCO2,2% (inactive)
24,COC(=O)C1=C(c2ccc(Cl)c(C(F)(F)F)c2)C[C@@H]2CC[C@H]1N2C(=O)NC(C)C,-10.7% (inactive)
25,COCc1cc(OC(=O)N(C)C)nc(-c2ccc(C)c(Cl)c2)n1,-8.4% (inactive)
26,COc1ccc(CNCCc2c[nH]c3ccccc23)cc1OC,21.9% (inactive)
27,O=[N+]([O-])c1ccc(C2C3C(c4ccccc4)=NC4(CCCCC4)N32)cc1 (stereo not given),0.6% (inactive)
28,O=C1NC(=O)N(Cc2ccco2)C(=O)/C1=C\c1ccc(-c2ccc(F)cc2)o1,76.4% (active)
29,CCOC(=O)[C@]12Cc3cc(OC)ccc3[C@H]1N(C(C)C)C(=O)c1ccccc12,3.3% (inactive)
30,O=c1[nH]c(CN2CC=C(c3ccccc3)CC2)nc2scc(-c3cccs3)c12,-1.3% (inactive)
